# Compound activity from PubChem BioAssay.
# TSG101-PTAP inh: blocks PTAP/TSG101 interaction to inhibit HIV-1 budding; Q99816; Fluorescence polarization, FITC-PTAP peptide / Tsg101 binding; Potency, µM (highest dose often 115 µM), for inactives: top-dose activity change, negative = inhibition, actives largely listed as inhibitors; 340,000 tested, under 10 active; AID 493005; active = well fitted inhibition curve with a large enough effect in the main read-out, with a control signal flat, not every such curve was filed as active; inconclusive = small, poorly fitted or top-dose-only effect, or effect the other way, or a change in a side signal; inactive = no such curve, though single readings can be large or run the other way; also: potency is read from the fitted curve at half-maximal effect; % of control where 0% means no effect
# Target sequence (Q99816 whole entry, looked up): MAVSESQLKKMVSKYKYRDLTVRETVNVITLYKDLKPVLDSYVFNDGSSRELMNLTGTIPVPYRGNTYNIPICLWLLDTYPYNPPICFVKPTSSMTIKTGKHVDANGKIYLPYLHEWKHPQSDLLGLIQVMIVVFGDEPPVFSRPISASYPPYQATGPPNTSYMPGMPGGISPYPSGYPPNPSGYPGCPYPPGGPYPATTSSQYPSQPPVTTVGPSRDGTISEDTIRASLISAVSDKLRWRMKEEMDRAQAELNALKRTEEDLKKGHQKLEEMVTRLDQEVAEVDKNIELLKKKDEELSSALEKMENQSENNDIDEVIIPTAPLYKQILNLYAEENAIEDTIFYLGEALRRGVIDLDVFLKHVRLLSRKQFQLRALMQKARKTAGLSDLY
#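 FP read-out: FITC-PTAP peptide, 50 nM final, binding Tsg101 binding domain, 10 uM final; 20 min, r.t.; 10 mM HEPES pH 7.5, 0.15 M NaCl, 0.01% Tween 20, 3 mM EDTA, 0.1 mM TCEP.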
# KCNH2 3.1 block: KCNH2 3.1 (human) potassium channel inhibition; 340,000 tested, 0.95% active; U2OS KCNH2 3.1, thallium flux FluxOr; active compounds read low; activity change, % (tested at about 1.8 µM);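 active = maximum activity change below -70%; inconclusive = maximum activity change from -70% to -50%; inactive = maximum activity change above -50%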;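 also: thallium influx rate constant from kinetic fluorescence after stimulation buffer; % is scaled to controls: 0 for no effect and ±100 for the full control effect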
#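 FluxOr-based Tl+ influx in U2OS cells transduced with KCNH2 3.1 virus; rate constants normalized to DMSO controls.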
# hERG WT inh: inhibitors of human wildtype KCNH2 potassium channel. Q12809. U2OS, BacMam KCNH2, thallium flux FluxOr; active compounds read low. activity change, % at 1.84 µM. 340,000 tested, 0.37% active;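 active = maximum activity change below -70%; inconclusive = maximum activity change between -70% and -50%; inactive = maximum activity change above -50%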; also: % is scaled to controls: 0 for no effect and ±100 for the full control effect
#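 U2OS cells were transduced with wild-type KCNH2 virus (2.03 x 10^8 / mL) for 4 h at room temperature, then cultured overnight at 37 C. Thallium flux was read with FluxOr dye. Rate constants were normalized to DMSO controls.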
# TRPML1 ag: activates the human TRPML1 channel; TRPML1-expressing cells, Ca2+ dye fluorescence, FDSS; AID 624414; 410,000 tested, 0.12% active; Q9GZU1; activation, % (no concentration beside the values); in the data active = activation above about 50%; inconclusive = mostly about 30% to 49%; also: 0% is about no effect
#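 Kinetic FDSS Ca2+ read in Tet-induced TRPML1-DL cells (ABD Ca8 dye plus quencher, 45-90 min RT loading): baseline, then compound, then 110 s agonist window; EC80 agonist 54-4 at 4uM final added afterwards for a 110 s antagonist window.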
# GRP78 ERSR act: ER stress response induction in glioma; U87-MG GRP78 promoter luciferase reporter, 16 h; AID 602332; 420,000 tested, 0.02% active; Potency, µM, for inactives: at the top dose activation, hits mostly activators; active = well fitted activation curve with a large enough effect; inconclusive = small, poorly fitted or top-dose-only effect; inactive = no such curve, though single readings can be large or run the other way; also: potency is read from the fitted curve at half-maximal effect; series mostly up to about 76 µM; % of control where 0% means no effect; nearly all actives have a fitted effect of over 35% in size
#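 Stably transfected U87-MG human glioma cells carrying a GRP78-based luminescent sensor were seeded at 1000 cells/well, pin-dosed with compounds and incubated 16 h. Luciferase reagent was then added, and end-point luminescence was read after 10 min at room temperature.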
# TRPML1 inh: blocks the human TRPML1 channel. Q9GZU1. TRPML1-inducible cells, Ca2+ dye fluorescence, FDSS; active compounds read low; inhibition of EC80 agonist-evoked calcium signal. activity change, negative = inhibition, % (concentration not given with the values). 390,000 tested, 0.02% active; in the data active = activity change below about -50%; inconclusive = between about -30% and that limit;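 also: stimulus is agonist 54-4 at its EC80 concentration; % is scaled to controls: 0 for no effect and ±100 for the full control effect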
#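 Tet-induced TRPML1-DL cells loaded with Ca8 no-wash calcium dye were read kinetically on FDSS. Compound addition was followed by EC80 agonist 54-4 (4 uM final); inhibition was read over 110 s.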
# Starred values were filed as active, the others as inactive; ? = inconclusive; nt = no result given; ! = not confirmed by another sample. Rows were chosen to be rich in hits. Some 1% of all compounds tested hit in one or more screens of this group.
SMILES,TSG101-PTAP inh,KCNH2 3.1 block,hERG WT inh,TRPML1 ag,GRP78 ERSR act,TRPML1 inh
COc1ccc(/C=C(\NC(=O)c2ccc(C)cc2)C(=O)NCCCn2ccnc2)cc1OC,-1%,3,2,0,-4%,-29
COCCOC(=O)C1=C(C)NC(=O)NC1c1cccs1 (stereo not drawn),-9%,0,11,-1,-3%,-3
COc1cc(C(=O)NCc2nc(C)cs2)ccc1OC1CCN(C(C)=O)CC1,-3%,-76*,-2,0,-1%,-17
CCOC(=O)C1(Cc2cccc(OC)c2)CCCN(Cc2cc(OC)c(O)c(OC)c2)C1 (stereo not drawn),-3%,-193*,-134*,0,-4%,-6
CC/C(=N/NC(=O)c1ccc(Br)cc1)c1ccc(OCCN2CCOCC2)cc1,0%,6,2,-1,2%,8
COC(=O)c1ccc(CSc2nnc(-c3ccncc3)n2Cc2ccccc2)o1,-1%,-173*,-199*,-1,1%,81
N#Cc1nc(COc2ccc(Cl)cc2)oc1N1CCN(Cc2ccccc2)CC1,2%,nt,-5,1,-4%,0
C=CCN1N=C(/C=C/c2ccc(C)cc2)CCC1=O,0%,-108*,2,3,6%,24
O=C(N=Nc1c(O)[nH]c2ccc([N+](=O)[O-])cc12)c1ccccc1Cl,-5%,-7,-2,-1,-1%,-6
CC1CC(C)CN(CCOc2ccc(Br)cc2)C1 (stereo not drawn),-7%,-96*,3,-1,-3%,?
Cc1ccnc(NS(=O)(=O)c2ccc(NC(=O)c3cccc(Cl)c3)cc2)n1,nt,1,10,-1,-5%,3
COc1ccc2c(C(=S)N(C)CC(=O)O)cccc2c1C(F)(F)F,nt,nt,nt,nt,-2%,nt
O=C(CN1CCN(C(=O)c2ccccc2)CC1)Nc1ccc(Cl)cc1F,-3%,-26,21,-1,-2%,-6
CCOc1cccc(CN2CCC(n3nccc3NC(=O)CCCc3ccccc3)CC2)c1,-2%,-36,37,0,0%,-8
S=C1NCN(Cc2ccco2)CN1c1ccccc1,-1%,3,1,0,-1%,12
COc1ccc(C(=O)N/N=C/c2ccc(OC)c(OS(=O)(=O)c3ccccc3)c2)cc1,-1%,-195*,-151*,2,-3%,93
CCOC(=O)/C(C#N)=C(C)/C=C1\Sc2ccccc2N1CC,?,10,-6,52*,-1%,2
Cc1ccc(N2CCN(C(=O)c3ccccc3NC(=O)c3ccccc3C(=O)O)CC2)cc1,1%,-9,-72*,0,3%,-1
O=C(CNC(=S)N(CCCN1CCOCC1)Cc1cccs1)NCCCN1CCOCC1,1%,15,19,0,-2%,12
CCOc1ccc(CN2CCN(C3CCSCC3)CC2CCO)cc1 (stereo not drawn),-2%,-84*,-12,0,-4%,10
COc1ccc(CNC(=O)CN(C)Cc2ccc(SC)cc2)cc1,1%,-78*,-9,3,-4%,12
Cc1ccc([N+](=O)[O-])c(OCCCN2CCC(Cc3ccccc3)CC2)c1,-2%,-97*,-127*,2,-2%,36
CCOC(=O)[C@@H](C)N(C(=O)OC(C)(C)C)S(=O)(=O)N(Cc1ccccc1)[C@@H](C(=O)OC)C(C)C,nt,nt,nt,57*,-3%,nt
Cc1ccc(C)c(NC(=O)CCC(=O)NNC(=S)Nc2ccccc2)c1,-6%,10,2,1,-5%,-2
COC(=O)[C@@H]1CCCN1C(=O)c1cc(NC(=O)C2CCC2)c2c(c1)nc(-c1ccncc1)n2C,nt,nt,nt,nt,-2%,nt
SMILES,TSG101-PTAP inh,KCNH2 3.1 block,hERG WT inh,TRPML1 ag,GRP78 ERSR act,TRPML1 inh
CC(C)(C)OC(=O)NCc1ccc(CNC(=O)c2[nH]cnc2C(=O)N[C@@H](Cc2ccccc2)C(=O)OC(C)(C)C)cc1,-5%,-20,-7,1,-5%,-13
CCOC(=O)c1cnc2c(CC)cccc2c1NCCCN1CCOCC1,0%,-74*,-5,nt,0%,nt
Cc1ccc(N2CCN(C(=O)c3cnn(-c4ccc(F)cc4F)c3C3CCN(C(=O)OC(C)(C)C)CC3)CC2)c(C)c1,nt,nt,nt,58*,-2%,-10
Cc1nc2sccn2c(=O)c1CCN1CCC(=C(c2ccc(F)cc2)c2ccc(F)cc2)CC1,-4%,-114*,-149*,0,-1%,18
O=C(NCc1ccco1)/C(=C/c1ccccc1)NC(=O)c1ccco1,-5%,-2,-92*,1,-1%,11
Cc1ccc(C(=O)NNC(=S)NC(=O)c2ccc(Cl)cc2Cl)cc1,-6%,10,-22,72*,5%,4
CCN1CCN(c2oc(COc3ccc(Cl)cc3)nc2C#N)CC1,-4%,-83*,22,0,-3%,33
COc1ccc(/C=N\NC(=O)c2ccccc2Br)cc1COc1ccc(F)cc1,-2%,-25,-11,2,-6%,-3
C#Cc1cccc(C(=O)NCc2nc(-c3ccccc3NC(=O)C3CCCO3)oc2C)c1 (stereo not drawn),nt,nt,nt,nt,-2%,nt
NC(N)=Nc1ccc(Cl)cc1,nt,nt,nt,nt,-4%,nt
CC(C)(C)n1nnnc1C(c1cccs1)N(Cc1ccc(Cl)cc1)CC1CCCO1 (stereo not drawn),-2%,-8,-6,66*,-2%,-18
CN[C@H](CC(C)C)C(=O)N[C@H]1C(=O)N[C@@H](CC(N)=O)C(=O)N[C@H]2C(=O)N[C@H]3C(=O)N[C@H](C(=O)N[C@H](C(=O)O)c4cc(O)cc(O)c4-c4cc3ccc4O)[C@H](O)c3ccc(c(Cl)c3)Oc3cc2cc(c3O[C@@H]2OC(CO)[C@@H](O)[C@H](O)[C@H]2O[C@H]2C[C@](C)(N)[C@H](O)[C@H](C)O2)Oc2ccc(cc2Cl)[C@H]1O (stereo partly drawn),nt,nt,nt,nt,-3%,nt
CCn1cc(C2=NC(C)CO2)c2ccccc21 (stereo not drawn),1%,-71*,-7,0,3%,-2
O=C1c2ccccc2C(=O)N1CSc1nnc(Nc2ccccc2F)s1,-3%,6,-20,0,1%,8
CC(=O)N1c2c(cc(Br)cc2S(=O)(=O)NCC2COc3ccccc3O2)CC1C (stereo not drawn),-3%,8,-22,-1,40µM*,-6
OC(COc1ccc2ccccc2c1)CN1CCN(c2ccc(F)cc2)CC1 (stereo not drawn),-2%,-74*,-6,1,-4%,-4
COc1ccc(C(=O)C2CCCN(Cc3cccn3-c3ccccn3)C2)c(OC)c1 (stereo not drawn),-3%,-91*,-48,0,-3%,8
COc1ccccc1/C=C1/C(=O)N(c2ccc([N+](=O)[O-])cc2)N=C1C,-5%,-80*,-5,nt,-4%,nt
